IL1B NFkB pot: enhances IL-1B driven NFkB nuclear translocation | HUVEC IL-1B NFkB p65 nuclear translocation imaging | activation, % at 2 µM | hit rate 0.3% among 94,000 | AID 819;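 active means activation above 40%, about the mean plus 3 SD, also judged a hit on visual image review; inconclusive means activation above 40% but not a hit on visual review; inactive means activation not above 40% and no visual hit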;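 further: percent activation is computed from the nuclear over cytoplasmic p65 intensity ratio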
IL1B cytotox: toxic to HUVEC cells under IL-1B stimulation; HUVEC cell count loss, Hoechst imaging, IL-1B stimulated; cell count reduction, % at 2 µM; hit rate 0.41% among 94,000;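 active means cell count reduction more than 3 SD above the screen-wide mean, cut at about 70% in these data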;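 further: normalized per plate to untreated control cells as the no-loss baseline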
PLAP activator: human PLAP activation. P05187. purified PLAP enzyme, luminescent substrate read-out; stronger effect = higher value. activation fold at 20 µM. hit rate 1.2% among 96,000; in the data active means activation fold above about 2
TNAP act mid DEA: activates human TNAP at intermediate phosphate acceptor concentration; purified TNAP, CDP-star luminescence, 100 mM DEA, 30 min; stronger effect = higher value; scale: 0 levamisole-inhibited, 1 vehicle-only enzyme; activation factor at 20 µM; 64,000 tested, under 10 active; AID 813;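 active means activation factor of at least 2 at 20 µM, relative to controls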
Target sequence (P05186 whole entry, looked up): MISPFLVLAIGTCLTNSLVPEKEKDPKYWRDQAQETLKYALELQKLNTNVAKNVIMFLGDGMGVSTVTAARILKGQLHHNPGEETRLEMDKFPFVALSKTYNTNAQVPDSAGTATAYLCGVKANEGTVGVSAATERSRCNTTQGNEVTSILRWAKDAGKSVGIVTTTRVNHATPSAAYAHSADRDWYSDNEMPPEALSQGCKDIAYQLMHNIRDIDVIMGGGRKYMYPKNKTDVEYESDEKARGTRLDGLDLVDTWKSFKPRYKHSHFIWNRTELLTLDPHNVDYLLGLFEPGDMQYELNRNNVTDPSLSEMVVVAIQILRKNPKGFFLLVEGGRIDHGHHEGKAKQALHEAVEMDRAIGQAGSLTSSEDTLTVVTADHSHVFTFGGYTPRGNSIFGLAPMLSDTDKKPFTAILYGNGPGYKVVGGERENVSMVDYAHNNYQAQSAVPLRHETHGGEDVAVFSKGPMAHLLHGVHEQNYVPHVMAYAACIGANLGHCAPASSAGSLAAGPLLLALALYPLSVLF
NFkB transloc inh: blocks IL-1B driven NFkB nuclear translocation in HUVEC cells; HUVEC IL-1B NFkB p65 nuclear translocation imaging; inhibition, % at 2 µM; hit rate 0.43% among 94,000;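 active means inhibition above about 30% together with a positive call from visual inspection of the well image, limit read from the data; inconclusive means inhibition above a set limit but visual check negative; inactive means inhibition not above a set limit, visual check negative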;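 further: nuclear over cytoplasmic p65 intensity ratio measured by imaging; 0% = IL-1B stimulated DMSO wells and 100% = unstimulated DMSO wells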
* = called active by the depositor; ? = inconclusive; nt = no result given. Hits are enriched below; roughly 2.1% of the tested compounds scored in any of these assays.

SMILES	IL1B NFkB pot	IL1B cytotox	PLAP activator	TNAP act mid DEA	NFkB transloc inh
Cc1ccc2c(C)nc(NC3=NCN(C(C)C)CN3)nc2c1	14	8	nt	1	-14
Cc1cc(-c2c(C)[nH]n(-c3ccc(Cl)cc3)c2=O)n[nH]1	0	-5	2*	nt	0
C=CCc1cc(C=O)cc(OC)c1OCc1ccc(Cl)cc1	0	93*	0.9	nt	0
Cc1ccc(C(=O)Nc2ccc(O)cc2C(=O)O)cc1C	119*	8	0.9	nt	-119
CCn1c(SCC(=O)Nc2cccc(NC(=O)c3cccs3)c2)nnc1-c1ccncc1	42*	-40	1.2	0.9	-42
COc1ccc(C(=O)Nc2nc(N3C(=O)c4ccccc4C3=O)n(-c3ccccc3)n2)cc1	2	10	2.2*	nt	-2
N#Cc1c(SCC(N)=O)nc2c(c1-c1ccc(OCc3ccccc3)cc1)CCCC2	3	86*	nt	nt	-3
O=C(CN1C(=O)COc2ccccc21)N(CCCN1CCOCC1)CC1CC=CCC1 (configuration not stated)	nt	nt	1.8	1	nt
CCOC(=O)c1[nH]c2cc3c(cc2c1NC(=O)CN1CCC(C)CC1)OCO3	-98	86*	0.9	0.8	98*
CN1CC=C2C(C#N)=C(N)C(C#N)(C#N)[C@H](c3cccc(Cl)c3)C2C1 (some centres not stated)	-34	-42	1	0.9	34*
CCCOc1cccc(-c2cc(C(=O)NNC(=S)NCC)c3ccccc3n2)c1	5	-7	2.2*	nt	-5
CCOc1ccc(NC(=O)c2cccc3c2C(=O)N(CCOC)C3)cc1	-10	-19	0.8	nt	10
CCc1nnc(NC(=O)CCC(=O)N2CCN(C3CCCCC3)CC2)s1	5	8	1.2	0.9	-5
O=C(NNc1nc2ccccc2s1)c1ccccc1F	4	22	2.3*	nt	-4
O=C1CCCN1CCCNc1ncnc2c1[nH]c1ccc(Cl)cc12	24	21	1	0.9	-24
Cc1c(Cl)c([N+](=O)[O-])nn1CC(=O)NC12CC3CC(CC(C3)C1)C2	5	2	0.8	nt	-5
CC(=O)c1ccc(NC(=O)c2cnn3c(C(F)F)cc(C4CC4)nc23)cc1	1	6	nt	nt	0
OCC(O)C(O)C(O)C(O)C1NCCS1 (configuration not stated)	-9	-8	1.1	nt	9
CCCS(=O)(=O)N1CCc2cc(OC)c(OC)cc2C1	-5	0	1	0.9	5
CSCCC(NC(=O)c1ccccc1)C(=O)NCc1ccco1 (configuration not stated)	16	-20	0.8	0.9	-16
O=C(CNC(=S)NC(=O)c1ccco1)c1ccccc1	-7	-5	1.1	nt	7
COc1cc(C(=O)Oc2ccccc2/C=N/NC(=O)c2ccc(Cl)cc2Cl)cc(OC)c1OC	-1	-31	2.3*	nt	1
COCc1cc(C)c2c(N)c(C#N)sc2n1	-31	21	0.9	0.9	31*
COC(=O)c1cc(Cl)c(NC(=O)c2cc3ccccc3o2)cc1OC	-11	17	1.5	nt	11
CC1CCCC(NC(=O)C2CCCN2S(=O)(=O)c2cccc3nsnc23)C1C (configuration not stated)	14	-23	1.5	nt	-14
SMILES	IL1B NFkB pot	IL1B cytotox	PLAP activator	TNAP act mid DEA	NFkB transloc inh
CCOC(=O)N1CCN(C(=O)CCCn2c(=S)[nH]c3ccc(Br)cc3c2=O)CC1	6	-8	2*	nt	-6
O=C1C2ON(c3ccc(Cl)cc3)C(c3ccco3)C2C(=O)N1c1ccccc1 (configuration not stated)	11	-53	1.4	0.9	-11
C=CCNC(=O)C(=O)c1cccn1-c1ccsc1C(=O)OC	nt	nt	0.9	nt	nt
CN1CCC(N(C)CC(=O)Nc2cccc(Oc3ccccc3)c2)CC1	13	0	1.2	1	-13
Nc1ccc(S(=O)(=O)NNC(=O)C(=O)NNc2ccccn2)cc1	6	-7	1.7	nt	-6
C=CCn1c(-c2ccccc2)n[nH]c1=S	-4	13	nt	0.9	4
CSc1ccccc1NS(=O)(=O)c1ccc2c(c1)OCCO2	-27	70*	0.8	0.9	27
O=C(COC(=O)c1ccncc1)Nc1cc(Cl)c(Cl)cc1Cl	-2	-7	0.9	nt	2
Cn1c(NCCCN2CCOCC2)nc2c1c(=O)n(Cc1ccc(Cl)c(Cl)c1)c(=O)n2C	?	-27	1.7	0.9	-60
Cc1nc2cc(F)ccc2n1C1CCN(S(=O)(=O)c2ccccc2)CC1	4	0	1.1	0.9	-4
O=C(Cn1nc(C(F)F)cc1C(F)F)NNC(=S)Nc1ccc(Cl)cc1	-1	-11	2*	nt	1
CCOC(=O)c1ccc(N2C(=O)c3n[nH]c(C)c3C2c2ccc(OC)cc2)cc1 (configuration not stated)	4	3	2.6*	1	-4
O=C(Oc1c(Cl)cc(Cl)c2cccnc12)c1ccco1	-2	-15	2.1*	nt	2
O=C(c1cn(-c2ccccc2)nc1-c1ccncc1)N1CCCCC1	-24	92*	0.9	0.9	24
CCOC(=O)c1ccc(N2C(=O)c3n[nH]c(C)c3C2c2ccco2)cc1 (configuration not stated)	1	-29	2.7*	1.1	-2
Cc1ccc(Cl)cc1NC(=O)c1cccc(OC(F)F)c1	7	2	0.7	nt	-7
c1ccc(Cc2nnc3sc(-c4cccnc4)nn23)cc1	12	91*	1	1	-12
COc1ccc(Nc2cc(C)nc(N3CCOCC3)n2)cc1	106*	-18	1	0.9	-106
N#CCSc1nc2[nH]ncc2c(=O)n1-c1ccccc1Br	-10	-2	nt	1.1	10
COC(=O)CSc1cc(C)nc2ccc(OC)cc12	-8	10	0.9	nt	8
CCc1ccc(-n2c(SCc3c(C)noc3C)nnc2-c2ccncc2)cc1	67*	17	1.6	nt	-66
COc1ccnc(Oc2ccccc2)c1C(=O)N/C=N/OCc1ccc(F)cc1Cl	-14	95*	1.1	nt	14
COc1ccc(CCNC(=O)C2CC(=O)N(c3ccccc3)C2)cc1OC (configuration not stated)	-4	88*	1.2	0.9	4
CCOC(=O)CSc1nc2sc3c(c2c(=O)n1C1CCCCC1)CCN(C)C3	-8	-61	nt	nt	8
O=C(NCc1cccc(C(F)(F)F)c1)C1CC(c2c(Cl)cccc2Cl)=NO1 (configuration not stated)	4	14	0.9	nt	-4
SMILES	IL1B NFkB pot	IL1B cytotox	PLAP activator	TNAP act mid DEA	NFkB transloc inh
O=C(NC1CCCC1)C(c1ccccc1)N(C(=O)c1ccno1)c1ccccc1 (configuration not stated)	-46	73*	nt	nt	46*
COc1ccc(N2C(=O)CN=C2Nc2nc(C)cc(C)n2)cc1	-20	12	2.3*	1	20
Cc1cccc(Cn2ncc(Cl)c(Cl)c2=O)c1	0	-103	1.1	nt	0
CCOC(=O)c1ccc2[nH]c3c(c2c1)CCCC3C(=O)OCC (configuration not stated)	6	-17	1.1	nt	-6
O=C(CN1C(=O)NC2(CCCC2)C1=O)Nc1ccccc1F	12	8	0.8	nt	-12
O=C(CN1CCOCC1)NCC12CC3CC(CC(C3)C1)C2	-15	-23	1	0.9	15
CCOc1ccc(C)cc1S(=O)(=O)n1ccc(C)n1	-10	-5	0.9	0.9	10
